# Many of the other results were omitted from the sample, so the strongest signals are more common in it than they were.
# B1: FimA-N3 (Actinomyces oris) (protein)
# chain: MHHHHHHSSGVDLGTENLYFQSNAGLQGAQFQLYKAKNAYANTCSNEKEGAPIAINGQTTLTTDAQGAIDIKGLFISDSIDGADRDNQVNAMERCYVLVETKAPAGYVLPAGNGAATPVKVKAGEETTDN
# Assays:
# Assay in all cases: glycan array binding signal (z-score within array); higher = stronger binding
# Conditions in all cases: glycan notation: IUPAC condensed, linker removed
# [1] = target: Gal3S(b1-4)[Fuc(a1-3)]GlcNAc6S
# How it was run: (§1)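 The binding signal is a Z-score computed within each array. Data were drawn from 3228 arrays in the Consortium for Functional Glycomics database, restricted to those with a known protein sequence. Scores were averaged over arrays of the same protein sequence at different concentrations or buffers, and over linkers, and negative values can be taken as non-binding.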
# [2] = target: Gal3S6S(b1-4)GlcNAc6S
# How it was run: as §1
# [3] = target: Gal6S(b1-3)GlcNAc6S
# How it was run: as §1
# [4] = target: GalNAc(b1-3)Gal
# How it was run: as §1
# [5] = target: GalNAc(b1-4)GlcNAc
# How it was run: as §1
# [6] = target: Glc(a1-6)Glc(a1-6)Glc
# How it was run: as §1
# [7] = target: GlcNAc(b1-2)[GlcNAc(b1-4)]Man(a1-3)[GlcNAc(b1-4)][GlcNAc(b1-2)[GlcNAc(b1-6)]Man(a1-6)]Man(b1-4)GlcNAc(b1-4)[Fuc(a1-6)]GlcNAc
# How it was run: as §1
# [8] = target: GlcNAc(b1-2)[GlcNAc(b1-6)]Man(a1-6)[GlcNAc(b1-2)Man(a1-3)]Man(b1-4)GlcNAc(b1-4)[Fuc(a1-6)]GlcNAc
# How it was run: as §1
# [9] = target: GlcNAc(b1-3)Fuc
# How it was run: as §1
# [10] = target: GlcNAc(b1-3)Gal(b1-4)GlcNAc(b1-3)Gal(b1-4)GlcNAc(b1-2)[GlcNAc(b1-3)Gal(b1-4)GlcNAc(b1-3)Gal(b1-4)GlcNAc(b1-6)]Man(a1-6)[GlcNAc(b1-3)Gal(b1-4)GlcNAc(b1-3)Gal(b1-4)GlcNAc(b1-2)Man(a1-3)]Man(b1-4)GlcNAc(b1-4)[Fuc(a1-6)]GlcNAc
# How it was run: as §1
# [11] = target: GlcNAc(b1-3)Gal(b1-4)GlcNAc(b1-3)Gal(b1-4)GlcNAc(b1-3)Gal(b1-4)GlcNAc(b1-3)Gal(b1-4)GlcNAc(b1-2)Man(a1-3)[GlcNAc(b1-3)Gal(b1-4)GlcNAc(b1-3)Gal(b1-4)GlcNAc(b1-3)Gal(b1-4)GlcNAc(b1-3)Gal(b1-4)GlcNAc(b1-2)Man(a1-6)]Man(b1-4)GlcNAc(b1-4)GlcNAc
# How it was run: as §1
# [12] = target: Man(a1-2)Man(a1-6)[Man(a1-3)]Man(a1-6)[Man(a1-2)Man(a1-2)Man(a1-3)]Man
# How it was run: as §1
# [13] = target: Man(a1-3)[Man(a1-6)]Man(a1-6)[Man(a1-3)]Man(b1-4)GlcNAc(b1-4)GlcNAc
# How it was run: as §1
# [14] = target: Man(a1-6)Man
# How it was run: as §1
# [15] = target: Neu5Ac(a2-3)Gal(b1-3)GlcNAc(b1-6)GalNAc
# How it was run: as §1
# [16] = target: Neu5Ac(a2-3)Gal(b1-3)[Fuc(a1-4)]GlcNAc
# How it was run: as §1
# [17] = target: Neu5Ac(a2-3)GalNAc(b1-4)GlcNAc
# How it was run: as §1
# [18] = target: Neu5Ac(a2-3)[GalNAc(b1-4)]Gal(b1-4)GlcNAc(b1-3)GalNAc
# How it was run: as §1
# [19] = target: Neu5Ac(a2-6)Gal(b1-4)GlcNAc(b1-2)Man
# How it was run: as §1
# [20] = target: Neu5Ac(a2-6)Gal(b1-4)GlcNAc(b1-2)Man(a1-3)Man(b1-4)GlcNAc(b1-4)GlcNAc
# How it was run: as §1
# [21] = target: Neu5Ac(a2-6)Gal(b1-4)GlcNAc(b1-2)Man(a1-6)[GlcNAc(b1-2)Man(a1-3)]Man(b1-4)GlcNAc(b1-4)GlcNAc
# How it was run: as §1
# [22] = target: Neu5Ac(a2-6)Gal(b1-4)GlcNAc(b1-2)Man(a1-6)[Man(a1-3)]Man(b1-4)GlcNAc(b1-4)GlcNAc
# How it was run: as §1
# [23] = target: Neu5Ac(a2-6)Gal(b1-4)GlcNAc(b1-3)GalNAc
# How it was run: as §1
# [24] = target: Neu5Ac(a2-6)GlcNAc(b1-4)GlcNAc(b1-4)GlcNAc
# How it was run: as §1
binder,measurement,setting,value
B1,glycan array binding signal (z-score),[1],4.34
same,glycan array binding signal (z-score),[2],-0.339
same,glycan array binding signal (z-score),[3],-0.446
same,glycan array binding signal (z-score),[4],2.63
same,glycan array binding signal (z-score),[5],-0.022
same,glycan array binding signal (z-score),[6],-0.527
same,glycan array binding signal (z-score),[7],-0.394
same,glycan array binding signal (z-score),[8],-0.252
same,glycan array binding signal (z-score),[9],3.03
same,glycan array binding signal (z-score),[10],0.202
same,glycan array binding signal (z-score),[11],-0.047
same,glycan array binding signal (z-score),[12],-0.315
same,glycan array binding signal (z-score),[13],-0.253
same,glycan array binding signal (z-score),[14],3.05
same,glycan array binding signal (z-score),[15],0.038
same,glycan array binding signal (z-score),[16],15.7
same,glycan array binding signal (z-score),[17],-0.492
same,glycan array binding signal (z-score),[18],-0.212
same,glycan array binding signal (z-score),[19],-0.531
same,glycan array binding signal (z-score),[20],-0.045
same,glycan array binding signal (z-score),[21],0.223
same,glycan array binding signal (z-score),[22],0.03
same,glycan array binding signal (z-score),[23],-0.16
same,glycan array binding signal (z-score),[24],2.65
